Test results published in the supplement of paper PMC11732987, “Enantioselective OTUD7B fragment discovery through chemoproteomics screening and high-throughput optimisation” (Communications Chemistry, 2025).

Legend:
Test in all cases: log2 ratio of Biotin-Ahx-Ub-VS probe labelling (fragment/DMSO); higher = less target engagement (more negative = stronger competition), active = hit call of the paper (q ≤ 0.05, log2 ratio ≤ -1)
Details in all cases: compound concentration: 200 uM; treatment time: 3 h
[1] = target: USP34 (UniProt Q70CQ2)
Sequence of USP34 (Q70CQ2 whole entry, the tested form may be a part): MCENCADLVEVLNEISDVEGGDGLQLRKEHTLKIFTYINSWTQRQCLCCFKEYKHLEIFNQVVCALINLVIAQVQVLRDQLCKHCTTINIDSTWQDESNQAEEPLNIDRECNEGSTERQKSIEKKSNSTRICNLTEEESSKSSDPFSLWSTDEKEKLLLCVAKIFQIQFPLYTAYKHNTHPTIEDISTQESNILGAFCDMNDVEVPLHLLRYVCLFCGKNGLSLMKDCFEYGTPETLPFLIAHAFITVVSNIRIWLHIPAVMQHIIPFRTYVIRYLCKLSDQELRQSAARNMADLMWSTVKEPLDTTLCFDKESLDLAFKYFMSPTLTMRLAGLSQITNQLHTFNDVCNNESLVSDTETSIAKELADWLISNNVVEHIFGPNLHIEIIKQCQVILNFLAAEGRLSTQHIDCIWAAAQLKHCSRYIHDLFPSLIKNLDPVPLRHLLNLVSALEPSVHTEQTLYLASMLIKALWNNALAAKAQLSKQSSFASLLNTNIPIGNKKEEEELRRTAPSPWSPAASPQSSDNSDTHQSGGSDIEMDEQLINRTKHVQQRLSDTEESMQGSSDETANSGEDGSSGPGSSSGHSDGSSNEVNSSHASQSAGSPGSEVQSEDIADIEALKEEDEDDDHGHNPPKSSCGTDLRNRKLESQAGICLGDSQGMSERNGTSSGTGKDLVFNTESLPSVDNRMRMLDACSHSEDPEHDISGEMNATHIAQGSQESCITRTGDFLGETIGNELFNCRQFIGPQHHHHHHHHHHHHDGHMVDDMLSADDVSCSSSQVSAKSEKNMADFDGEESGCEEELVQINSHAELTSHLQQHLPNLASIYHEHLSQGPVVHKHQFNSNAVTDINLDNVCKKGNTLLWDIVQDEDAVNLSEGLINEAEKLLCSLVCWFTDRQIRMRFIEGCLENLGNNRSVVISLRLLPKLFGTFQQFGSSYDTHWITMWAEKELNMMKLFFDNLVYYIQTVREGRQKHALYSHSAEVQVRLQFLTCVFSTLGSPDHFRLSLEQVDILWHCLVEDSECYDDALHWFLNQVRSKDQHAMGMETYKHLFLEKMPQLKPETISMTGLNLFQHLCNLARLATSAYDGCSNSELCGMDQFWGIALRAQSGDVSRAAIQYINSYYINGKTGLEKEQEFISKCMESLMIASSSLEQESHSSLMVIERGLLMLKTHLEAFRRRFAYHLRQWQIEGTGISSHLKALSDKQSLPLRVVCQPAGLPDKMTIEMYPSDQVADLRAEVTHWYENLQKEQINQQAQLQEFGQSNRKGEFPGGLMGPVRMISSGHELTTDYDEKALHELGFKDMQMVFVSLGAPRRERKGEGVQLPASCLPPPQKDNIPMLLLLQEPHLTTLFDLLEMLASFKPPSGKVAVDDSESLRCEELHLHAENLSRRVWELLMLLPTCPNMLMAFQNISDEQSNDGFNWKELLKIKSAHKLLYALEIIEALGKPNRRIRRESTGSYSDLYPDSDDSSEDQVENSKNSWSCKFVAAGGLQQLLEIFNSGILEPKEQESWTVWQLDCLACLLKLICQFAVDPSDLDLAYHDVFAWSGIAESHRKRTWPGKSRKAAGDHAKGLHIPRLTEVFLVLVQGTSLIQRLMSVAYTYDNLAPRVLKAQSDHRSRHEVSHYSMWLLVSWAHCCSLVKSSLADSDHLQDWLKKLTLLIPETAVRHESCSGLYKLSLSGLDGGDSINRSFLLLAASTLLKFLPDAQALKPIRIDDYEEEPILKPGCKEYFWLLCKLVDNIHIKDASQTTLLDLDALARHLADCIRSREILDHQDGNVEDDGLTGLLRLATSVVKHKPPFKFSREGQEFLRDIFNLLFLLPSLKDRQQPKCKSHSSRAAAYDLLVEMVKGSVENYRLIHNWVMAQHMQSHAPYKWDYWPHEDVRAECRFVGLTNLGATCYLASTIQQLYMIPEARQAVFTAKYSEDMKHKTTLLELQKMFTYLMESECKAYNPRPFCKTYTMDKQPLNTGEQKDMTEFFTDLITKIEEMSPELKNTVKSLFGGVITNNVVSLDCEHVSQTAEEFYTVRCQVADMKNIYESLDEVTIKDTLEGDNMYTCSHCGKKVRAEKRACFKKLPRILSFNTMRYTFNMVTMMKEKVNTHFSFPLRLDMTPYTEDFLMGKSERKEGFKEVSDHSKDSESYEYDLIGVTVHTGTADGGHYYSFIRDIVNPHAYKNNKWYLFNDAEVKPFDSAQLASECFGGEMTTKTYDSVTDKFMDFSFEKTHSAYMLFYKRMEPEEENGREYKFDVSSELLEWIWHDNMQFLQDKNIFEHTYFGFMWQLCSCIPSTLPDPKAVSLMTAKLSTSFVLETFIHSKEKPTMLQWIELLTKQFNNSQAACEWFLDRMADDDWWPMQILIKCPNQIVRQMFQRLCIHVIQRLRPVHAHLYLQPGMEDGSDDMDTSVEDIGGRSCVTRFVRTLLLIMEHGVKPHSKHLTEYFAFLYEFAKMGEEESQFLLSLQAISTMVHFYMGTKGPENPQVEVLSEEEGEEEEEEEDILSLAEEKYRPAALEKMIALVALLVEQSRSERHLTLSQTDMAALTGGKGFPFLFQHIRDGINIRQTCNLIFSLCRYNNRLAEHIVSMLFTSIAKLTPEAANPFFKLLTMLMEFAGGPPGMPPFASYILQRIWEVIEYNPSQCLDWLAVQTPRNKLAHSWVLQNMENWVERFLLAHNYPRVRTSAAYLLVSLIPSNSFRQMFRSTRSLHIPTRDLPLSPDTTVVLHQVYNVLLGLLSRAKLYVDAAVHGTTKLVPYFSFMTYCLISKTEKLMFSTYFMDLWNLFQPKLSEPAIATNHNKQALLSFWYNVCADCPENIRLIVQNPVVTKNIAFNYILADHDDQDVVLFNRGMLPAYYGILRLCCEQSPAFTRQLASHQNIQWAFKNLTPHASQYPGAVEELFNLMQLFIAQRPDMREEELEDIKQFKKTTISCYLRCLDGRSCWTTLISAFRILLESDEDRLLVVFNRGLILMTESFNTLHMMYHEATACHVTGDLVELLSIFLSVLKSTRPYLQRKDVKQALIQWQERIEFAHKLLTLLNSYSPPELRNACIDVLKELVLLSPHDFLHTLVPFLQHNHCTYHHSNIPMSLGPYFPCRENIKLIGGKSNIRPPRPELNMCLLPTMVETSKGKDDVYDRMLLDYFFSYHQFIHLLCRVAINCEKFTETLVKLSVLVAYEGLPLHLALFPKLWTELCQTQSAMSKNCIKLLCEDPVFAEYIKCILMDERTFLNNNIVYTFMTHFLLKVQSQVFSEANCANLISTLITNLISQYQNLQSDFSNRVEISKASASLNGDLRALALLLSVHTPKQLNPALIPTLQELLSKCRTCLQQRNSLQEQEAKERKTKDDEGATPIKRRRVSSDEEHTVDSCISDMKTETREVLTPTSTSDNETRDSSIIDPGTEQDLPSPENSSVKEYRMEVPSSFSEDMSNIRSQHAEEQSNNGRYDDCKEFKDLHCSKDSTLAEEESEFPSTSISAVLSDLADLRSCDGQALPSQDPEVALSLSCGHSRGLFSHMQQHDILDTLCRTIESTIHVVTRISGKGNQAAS
Procedure, shortened: (§1)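 Each value is an average log2 ratio of fragment to vehicle, tested by unpaired t-test. The underlying Spectronaut label-free quantities were global-median-normalised, and only proteins with ≥2 unique peptides were included. Triplicate HEK293T lysate samples (495 µg) were exposed to fragment at 200 µM or vehicle for 3 h, then to Biotin-Ahx-Ub-VS at 0.5 µM final for 1 h, before NeutrAvidin enrichment of labelled DUBs, LysC and trypsin digestion, and diaPASEF LC-MS/MS.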

[2] = target: T1, USP36 (UniProt Q9P275)
T1 sequence (whole entry): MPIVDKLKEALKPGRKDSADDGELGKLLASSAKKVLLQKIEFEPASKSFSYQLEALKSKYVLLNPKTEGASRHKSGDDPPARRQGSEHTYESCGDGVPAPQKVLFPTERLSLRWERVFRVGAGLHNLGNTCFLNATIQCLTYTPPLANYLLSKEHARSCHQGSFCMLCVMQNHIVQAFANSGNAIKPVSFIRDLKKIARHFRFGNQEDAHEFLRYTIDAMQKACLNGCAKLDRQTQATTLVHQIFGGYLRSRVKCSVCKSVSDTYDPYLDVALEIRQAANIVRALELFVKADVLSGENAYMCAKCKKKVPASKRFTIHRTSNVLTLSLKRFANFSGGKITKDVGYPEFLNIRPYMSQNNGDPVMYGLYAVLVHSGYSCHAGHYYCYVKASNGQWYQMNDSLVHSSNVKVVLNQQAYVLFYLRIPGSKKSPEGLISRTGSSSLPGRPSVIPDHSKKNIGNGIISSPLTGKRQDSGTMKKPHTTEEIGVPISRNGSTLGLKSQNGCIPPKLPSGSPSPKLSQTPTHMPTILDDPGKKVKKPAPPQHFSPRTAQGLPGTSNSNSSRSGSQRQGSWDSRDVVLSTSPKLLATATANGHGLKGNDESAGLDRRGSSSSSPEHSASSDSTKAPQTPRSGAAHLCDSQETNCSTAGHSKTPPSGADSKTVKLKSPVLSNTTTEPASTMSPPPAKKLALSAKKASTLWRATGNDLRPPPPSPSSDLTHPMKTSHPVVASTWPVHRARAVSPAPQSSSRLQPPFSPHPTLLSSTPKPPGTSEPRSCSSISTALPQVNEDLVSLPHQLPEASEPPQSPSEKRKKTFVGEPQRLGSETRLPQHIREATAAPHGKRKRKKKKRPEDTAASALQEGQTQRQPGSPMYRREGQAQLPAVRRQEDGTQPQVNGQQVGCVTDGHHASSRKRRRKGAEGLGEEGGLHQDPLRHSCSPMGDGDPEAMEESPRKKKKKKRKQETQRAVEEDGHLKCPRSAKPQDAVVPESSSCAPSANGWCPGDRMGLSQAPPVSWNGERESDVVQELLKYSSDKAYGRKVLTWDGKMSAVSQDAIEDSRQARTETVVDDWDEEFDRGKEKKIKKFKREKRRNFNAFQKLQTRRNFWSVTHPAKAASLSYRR
Procedure, shortened: as §1

[3] = target: T2, USP38 (UniProt Q8NB14)
T2 sequence (whole entry): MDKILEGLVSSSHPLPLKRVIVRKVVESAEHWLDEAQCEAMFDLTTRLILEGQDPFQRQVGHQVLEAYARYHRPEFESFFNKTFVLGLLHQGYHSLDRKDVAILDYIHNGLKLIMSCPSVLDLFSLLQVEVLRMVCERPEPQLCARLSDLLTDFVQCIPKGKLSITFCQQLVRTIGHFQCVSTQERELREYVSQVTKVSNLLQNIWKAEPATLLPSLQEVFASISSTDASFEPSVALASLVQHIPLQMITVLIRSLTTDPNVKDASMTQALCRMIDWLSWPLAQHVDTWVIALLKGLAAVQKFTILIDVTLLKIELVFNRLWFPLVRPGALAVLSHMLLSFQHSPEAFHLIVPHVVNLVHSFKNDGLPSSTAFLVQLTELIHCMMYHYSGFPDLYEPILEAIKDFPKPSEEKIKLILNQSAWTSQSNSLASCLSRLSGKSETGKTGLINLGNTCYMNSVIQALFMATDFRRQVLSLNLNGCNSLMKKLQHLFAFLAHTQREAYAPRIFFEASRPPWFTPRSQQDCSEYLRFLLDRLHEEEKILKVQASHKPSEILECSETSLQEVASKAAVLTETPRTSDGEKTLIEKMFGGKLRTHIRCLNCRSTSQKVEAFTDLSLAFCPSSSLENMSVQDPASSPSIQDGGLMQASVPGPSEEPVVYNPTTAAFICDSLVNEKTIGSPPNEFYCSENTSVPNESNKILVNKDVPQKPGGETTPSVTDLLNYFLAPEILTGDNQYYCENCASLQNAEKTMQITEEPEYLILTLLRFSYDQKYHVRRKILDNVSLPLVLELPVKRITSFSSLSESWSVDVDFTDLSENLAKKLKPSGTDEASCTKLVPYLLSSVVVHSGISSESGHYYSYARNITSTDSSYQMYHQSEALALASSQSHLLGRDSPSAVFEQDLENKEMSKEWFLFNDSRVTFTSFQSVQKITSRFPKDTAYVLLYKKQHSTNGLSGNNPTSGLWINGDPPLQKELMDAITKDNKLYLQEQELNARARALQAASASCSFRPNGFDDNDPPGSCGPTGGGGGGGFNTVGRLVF
Procedure, shortened: as §1

[4] = target: T3, USP39 (UniProt Q53GS9)
T3 sequence (whole entry): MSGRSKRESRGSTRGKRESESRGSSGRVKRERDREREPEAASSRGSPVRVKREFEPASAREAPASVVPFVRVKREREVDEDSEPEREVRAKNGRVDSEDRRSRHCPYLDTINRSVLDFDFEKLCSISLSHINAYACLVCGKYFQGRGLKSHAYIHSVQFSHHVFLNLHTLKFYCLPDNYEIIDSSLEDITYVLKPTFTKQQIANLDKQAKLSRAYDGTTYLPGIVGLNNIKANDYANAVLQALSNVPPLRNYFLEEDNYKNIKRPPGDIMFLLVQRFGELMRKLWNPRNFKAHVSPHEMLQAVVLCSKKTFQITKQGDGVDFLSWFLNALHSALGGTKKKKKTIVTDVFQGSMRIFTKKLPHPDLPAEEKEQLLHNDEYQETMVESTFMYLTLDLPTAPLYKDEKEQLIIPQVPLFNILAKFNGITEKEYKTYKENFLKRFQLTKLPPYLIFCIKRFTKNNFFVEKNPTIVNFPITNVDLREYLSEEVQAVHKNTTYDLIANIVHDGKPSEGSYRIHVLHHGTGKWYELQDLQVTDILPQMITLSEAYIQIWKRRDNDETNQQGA
Procedure, shortened: as §1

[5] = target: T4, USP4 (UniProt Q13107)
T4 sequence (whole entry): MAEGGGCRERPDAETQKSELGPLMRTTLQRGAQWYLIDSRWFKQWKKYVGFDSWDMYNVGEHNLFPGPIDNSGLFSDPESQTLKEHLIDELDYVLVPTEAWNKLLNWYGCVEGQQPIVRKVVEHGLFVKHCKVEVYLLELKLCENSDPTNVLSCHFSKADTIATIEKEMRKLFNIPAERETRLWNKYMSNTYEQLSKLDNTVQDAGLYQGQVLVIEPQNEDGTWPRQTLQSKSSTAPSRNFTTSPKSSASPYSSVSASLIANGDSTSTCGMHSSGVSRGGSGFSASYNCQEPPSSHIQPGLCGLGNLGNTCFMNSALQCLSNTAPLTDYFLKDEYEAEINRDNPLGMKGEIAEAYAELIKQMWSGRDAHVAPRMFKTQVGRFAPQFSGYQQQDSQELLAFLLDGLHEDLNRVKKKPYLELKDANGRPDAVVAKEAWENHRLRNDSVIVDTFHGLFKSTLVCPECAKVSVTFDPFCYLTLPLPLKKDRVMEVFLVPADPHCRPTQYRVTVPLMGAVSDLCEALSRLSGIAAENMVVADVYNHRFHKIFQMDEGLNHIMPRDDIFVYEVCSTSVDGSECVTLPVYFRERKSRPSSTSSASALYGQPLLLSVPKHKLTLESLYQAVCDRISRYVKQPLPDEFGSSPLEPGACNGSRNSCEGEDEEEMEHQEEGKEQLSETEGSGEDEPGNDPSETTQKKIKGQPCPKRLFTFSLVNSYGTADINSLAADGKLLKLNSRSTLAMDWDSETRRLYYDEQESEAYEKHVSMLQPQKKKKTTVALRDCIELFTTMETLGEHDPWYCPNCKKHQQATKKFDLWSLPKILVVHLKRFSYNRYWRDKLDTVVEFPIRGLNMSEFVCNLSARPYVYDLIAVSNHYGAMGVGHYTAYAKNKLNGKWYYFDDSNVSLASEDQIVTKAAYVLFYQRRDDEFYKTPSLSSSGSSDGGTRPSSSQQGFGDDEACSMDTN
Procedure, shortened: as §1

Measured: log2 ratio of Biotin-Ahx-Ub-VS probe labelling

O=C(CCl)N1CCC[C@@H]1c1ccon1
inactive: [1] -0.0339 | [2] -0.122 | [3] -0.189 | [4] 0.0959 | [5] -0.394
